# Most compounds without a hit are left out; they make up all but 2.5% or so of the library.
# FH mod – Identification of activators of human fumarate hydratase by quantitative high-throughput screening; Fumarate hydratase, mitochondrial (Homo sapiens), P07954; FH coupled MDH/diaphorase resazurin fluorescence, 15 min; Potency, µM (series often up to 79.9 µM), usual class: inhibitors; hit rate 0.22% among 54,000; AID 1347055, 2019; further: the screen sought activators but most active calls are inhibition curves; nearly all actives have a fitted effect of over 45% in size
# NTMT1 inh – NTMT1 methyltransferase inhibition | AID 1645870 | Q9BV86 | Potency, µM (doses to about 114 µM), most hits filed as inhibitors | NTMT1 MTase-Glo SAH luminescence, purified enzyme | hit rate 2.5% among 59,000; further: nearly all actives have a fitted effect of over 65% in size
# Target sequence (Q9BV86 whole entry, looked up): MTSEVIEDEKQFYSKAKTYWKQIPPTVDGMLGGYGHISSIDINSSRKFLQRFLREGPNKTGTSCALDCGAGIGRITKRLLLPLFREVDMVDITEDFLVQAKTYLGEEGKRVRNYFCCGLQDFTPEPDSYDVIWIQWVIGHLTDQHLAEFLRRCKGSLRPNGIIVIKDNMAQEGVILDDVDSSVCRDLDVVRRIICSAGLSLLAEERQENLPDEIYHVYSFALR
# GALK inhibitor – inhibitors of human galactokinase (GALK); P51570; recombinant GALK, Kinase-Glo ATP luminescence, 1 h; Potency, µM (series often up to 57.5 µM), usual class: inhibitors; 44,000 tested, under 10 active; AID 1347072
# Target sequence (P51570 whole entry, looked up): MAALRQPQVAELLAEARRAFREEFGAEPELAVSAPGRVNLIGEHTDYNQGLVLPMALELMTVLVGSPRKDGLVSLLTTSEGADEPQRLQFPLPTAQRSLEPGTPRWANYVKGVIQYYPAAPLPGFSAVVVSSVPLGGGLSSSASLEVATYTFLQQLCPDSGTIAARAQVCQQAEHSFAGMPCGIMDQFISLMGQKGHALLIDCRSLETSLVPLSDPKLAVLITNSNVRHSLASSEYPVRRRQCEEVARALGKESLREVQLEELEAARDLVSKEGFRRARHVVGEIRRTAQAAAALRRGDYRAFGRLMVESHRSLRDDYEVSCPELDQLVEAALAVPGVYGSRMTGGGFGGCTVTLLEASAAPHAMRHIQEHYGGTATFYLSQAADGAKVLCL
#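 5 nM GALK; 35 uM ATP; 100 uM D-galactose; 20 mM HEPES pH 8.0, 5 mM MgCl2, 60 mM NaCl, 1 mM DTT, 0.01% BSA; 1 h RT; Kinase-Glo Plus luminescence.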
# HTT-AS act – activators of huntingtin-antisense promoter activity; HEK293 HTT-AS promoter firefly luciferase reporter, 24 h; response scale: percent change from vehicle, -100% = no light; Potency, µM (titrated, usually from 57.5 µM), usual class: activators; hit rate 0.24% among 48,000; AID 1508624; further: nearly all actives have a fitted effect of over 55% in size
#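 Luminescence was read after Dual-Glo reagent and a 10 min room-temperature incubation. Values were normalized to vehicle (0% activity) and zero RLU (-100% activity). Reporter HEK293 cells had been exposed to compounds (up to 57.5 uM final) for 24 h.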
# HTT prom inh – inhibitors of huntingtin promoter activity; HEK293 HTT promoter firefly luciferase reporter, 24 h; Potency, µM (doses to about 57.5 µM), most hits filed as inhibitors; hit rate 0.93% among 48,000; AID 1508623; further: nearly all actives have a fitted effect of over 50% in size
#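 HEK293 cells carrying firefly luciferase reporters were seeded at 2,500 per well in Opti-MEM and cultured for 24 h. They were then treated with compounds at up to 57.5 uM final for 24 h at 37 degrees C before Dual-Glo luminescence readout.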
# Hits are given with their value; – = inactive; ? = inconclusive; · = not tested or not shown; ! = not active in a repeat; [ ] = dose if it differs, or a comment. The call rests on the fitted dose curve; in most records, active means well fitted curve in the direction sought with a large enough effect; inconclusive means small, poorly fitted or top-dose-only effect, or another doubt; inactive means no such curve, though single readings can be large; an effect the other way counts as inactive or inconclusive.
SMILES,FH mod,NTMT1 inh,GALK inhibitor,HTT-AS act,HTT prom inh
Cc1c(C(=O)O)oc2c1-c1nn(Cc3ccc(Cl)cc3)cc1CC2,–,50µM,–,–,?
O=C1c2ccccc2-[n+]2ccc3c([nH]c4ccccc43)c21,6.9µM,45µM,·,–,?
CCCN1CCN(CCCNC(=O)c2ccc3c(c2)sc2nc(-c4ccc(OCC)cc4)cn23)CC1,–,?,–,–,–
Cc1ccc(-n2ncc(C(=O)NCCN3CCC(Cc4ccccc4)CC3)c2C2CCN(C(=O)OC(C)(C)C)CC2)cc1,–,89µM,–,–,?
Cc1csc(CNc2ncnc3ccc(-c4ccc5c(c4)OCO5)cc23)c1,·,–,·,·,·
CN(C)c1cc(NC(=O)CNC(C)(C)C)c(O)c2c1C[C@H]1C[C@H]3[C@H](N(C)C)C(=O)C(C(N)=O)=C(O)[C@]3(O)C(=O)C1=C2O,·,40µM,·,·,·
Clc1ccccc1CSc1nc2ncc(Br)cc2[nH]1,·,–,·,·,·
C=Cc1c(C)c2cc3[nH]c(cc4nc(cc5nc(cc1[nH]2)C(C)=C5CCC(=O)O)C(CCC(=O)O)=C4C)c(C)c3C=C,?,25µM,·,–,–
O=C1CCCC2=C1C(c1[nH]ncc1Cl)NC(=NCc1ccoc1)N2 (stereo unspecified),·,–,·,·,·
CCOC(=O)C1CCN(S(=O)(=O)c2cc(-c3cc(C)no3)ccc2OC)CC1,–,89µM,–,–,–
CCCC(=O)N(c1ccc2oc(C)c(C(C)=O)c2c1)S(=O)(=O)c1ccc(CC)cc1,–,–,–,–,5µM
COc1cc2nc(NC(=O)c3ccc(S(=O)(=O)N4CCc5ccccc54)cc3)sc2cc1OC,–,–,?,–,13µM
Cc1csc(CNc2ncnc3ccc(-c4ccc5c(c4)OCO5)cc23)n1,·,–,·,·,·
Cc1ccc2oc(NC3=NC(c4[nH]ncc4Cl)C4=C(CCCC4=O)N3)nc2c1 (stereo unspecified),·,–,·,·,·
CCOc1ccc(-c2cn3c(n2)sc2cc(C(=O)NCCCN(CC)CC)ccc23)cc1,–,40µM,–,–,?
CC(C)(C)NC(=O)N1CCC(C(=O)Nc2ccc([S+](=O)([O-])Nc3nccs3)cc2)CC1,·,–,·,·,·
Cc1ccc(CNC(=O)c2oc3c(c2C)-c2nn(Cc4ccc(Cl)cc4)cc2CC3)cc1,–,–,–,–,?
Cc1nc(Nc2ncc(C(=O)Nc3c(C)cccc3Cl)s2)cc(N2CCN(CCO)CC2)n1,–,22µM!,·,–,?
COc1ccc(Oc2cc(C)c(-c3csc(NC(=O)c4ccncc4)n3)c(C)c2)cc1,–,–,·,·,·
Cc1noc(C)c1S(=O)(=O)N1CCC(C(=O)N2CCN(c3ccccc3)CC2)CC1,–,–,–,–,–
Cc1ccc(-n2c(-c3cccc(C)c3)nc3c(cnn3-c3ccccc3)c2=O)cc1,–,?,–,–[11.5 µM],–
CN(C)C(=S)SC(=S)N(C)C,–,25µM,·,–,?
CCOC(=O)c1c(-c2ccccc2)oc2ccc(N(C(C)=O)S(=O)(=O)c3ccccc3)cc12,·,·,–,·,·
CC1=C(C(=O)Nc2ccc(C)cc2)C(c2ccccc2Br)N=C(Nc2nc3ccccc3o2)N1 (stereo unspecified),·,–,·,·,·
CCOc1ccc(-c2cc(CCCC(=O)NCCc3cc(OC)c(OC)c(OC)c3)no2)cc1,–,–,–,–,16µM
SMILES,FH mod,NTMT1 inh,GALK inhibitor,HTT-AS act,HTT prom inh
Oc1ccc(CNc2cc(Cl)ccn2)c2cccnc12,·,–,·,·,·
N[C@H](Cc1ccccc1)C(=O)Nc1ccc(Cl)cc1C(=O)c1ccc[nH]1,·,28µM,·,·,·
CC1=C(C)C(=O)C(CCCCC#CCCCC#CCO)=C(C)C1=O,28µM,?,·,–,–
COc1ccc(OC)c(CCNC(=O)C(C)n2nc(C)c3c(C)n(-c4ccc(C)cc4)nc3c2=O)c1 (stereo unspecified),–,89µM,–,–,1.6µM
Nc1c(C(=O)c2ccccc2)sc(Nc2ccc(Cl)c(Cl)c2)c1C(=O)Nc1ccccc1,–,–,–,–,28µM
COC1CC(C(=O)c2ccc3c(N)ncc(-c4ccc(-c5cnn(C)c5)cc4)c3n2)C1 (stereo unspecified),·,–,·,·,·
Cc1ccc(S(=O)(=O)Nc2ccc(C(=O)Nc3nc(-c4ccccc4)cs3)c(Cl)c2)cc1,·,–,·,·,·
Nc1nc(=S)c2[nH]cnc2[nH]1,–,3.5µM,·,–,?
Cc1cnc(-c2ccccc2C(C)C)nc1NCC1CCN(c2cccnc2)C1 (stereo unspecified),·,–,·,·,·
CCOc1ccc(-c2cc(CCCC(=O)NCCc3ccc(OC)c(OC)c3)no2)cc1,–,?,–,–,?
O=C(C[C@@H]1C(C(=O)O)=CO[C@@H](O[C@@H]2O[C@H](CO)[C@@H](O)[C@H](O)[C@H]2O)/C1=C\CO)OCCc1ccc(O)cc1,–,–,·,·,·
O=S(=O)(c1ccccc1)c1nnn2c1nc(NCc1ccccc1)c1sccc12,–,–,–,–,–
Cc1ccc(NC(=O)CN2C(=O)N/C(=C\c3cccn3-c3cccc(-c4nn[nH]n4)c3)C2=O)cc1,·,–,·,·,·
CCc1ccc(CCOc2ccc(CC3SC(=O)NC3=O)cc2)nc1 (stereo unspecified),–,32µM!,·,–,–
Cc1ccc(S(=O)(=O)Nc2ccc(C(=O)Nc3nc(-c4ccccc4)cs3)cc2Cl)cc1,·,–,·,·,·
C/C=C1\NC(=O)[C@H]2CSSCC/C=C\[C@H](CC(=O)N[C@H](C(C)C)C(=O)N2)OC(=O)[C@H](C(C)C)NC1=O,·,–,·,·,·
Cc1[nH]c2ccc(C(=O)NCCc3ccccc3Cl)cc2c1C,–,89µM,–,?,–
CC(=O)Nc1sc2c(c1-c1ccc3nc[nH]c3c1)CCNC2,·,50µM,·,·,·
O=C(Nc1ccccc1C(F)(F)F)N1Cc2ccccc2Oc2ncccc21,–,–,–,–,–
CCc1cccc(NS(=O)(=O)c2ccc3c(c2)CC(C)N3C(=O)C2CC2)c1 (stereo unspecified),?,–,–,–,14µM
Cc1cccc(N2CCN(C(=O)C3CCCN(S(=O)(=O)c4ccc5c(c4)oc(=O)n5C)C3)CC2)c1C (stereo unspecified),–,–,–,–,5µM
Cc1ccc(OCCn2c(CCNC(=O)c3ccco3)nc3ccccc32)cc1,·,–,·,·,·
Cc1ccc(/C=C/c2onc(C)c2S(=O)(=O)N2CCC(C(=O)N3CCC(N(C)C(C)C)CC3)CC2)cc1,–,79µM,–,–,–
O=S(=O)(c1ccc(Cl)cc1)c1nnn2c1nc(NCc1ccccc1)c1sccc12,–,89µM,–,–,–
CC1=C(C(=O)Nc2ccc(Cl)cc2)C(c2ccccc2)n2ncc(C(=O)Nc3ccccc3)c2N1 (stereo unspecified),–,–,–,–,25µM
COc1cc(NS(=O)(=O)c2ccc3c(c2)CC(C)N3C(=O)C2CCC2)cc(OC)c1OC (stereo unspecified),·,·,–,·,·
CC1(COc2ccc(CC3SC(=O)NC3=O)cc2)CCCCC1 (stereo unspecified),?,?,·,–,–
O=C(c1ccccc1F)N1c2nc(-c3ccco3)nn2C2(CCCCC2)[C@@H]2CCCC[C@@H]21,–,50µM,–,–,–
